Source: PubChem BioAssay
Only some compounds are listed: those with a hit (about 22% of all), similar ones and a draw of the others.
Pf growth 48h: P. falciparum growth inhibition at 48 hours (one generation); 310,000 tested, 5.9% active; Potency, µM (top dose mostly 28.7 µM), inactives show at the highest dose activity change, negative = inhibition, most hits filed as inhibitors; P. falciparum luciferase growth in erythrocytes, 48 h; note: potency is the fitted concentration of half-maximal effect; % is set by controls: 0 for no effect and ±100 for the full control effect
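Parasite viability was followed by luminescence of a genomically integrated firefly luciferase. Cultures held 0.1% parasitemia at 2% hematocrit (final), incubated under 5% CO2 at 37 C.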
LmPK inh: inhibitors of Leishmania mexicana pyruvate kinase; Q27686; purified LmPK, Kinase-Glo ATP luminescence, 1 h; Potency, µM (series often up to 57.5 µM), inactives show at the highest dose activity change, negative = inhibition, most hits filed as inhibitors; 290,000 tested, 0.37% active; note: potency is the fitted concentration of half-maximal effect; % is set by controls: 0 for no effect and ±100 for the full control effect
Target sequence (Q27686 whole entry, looked up): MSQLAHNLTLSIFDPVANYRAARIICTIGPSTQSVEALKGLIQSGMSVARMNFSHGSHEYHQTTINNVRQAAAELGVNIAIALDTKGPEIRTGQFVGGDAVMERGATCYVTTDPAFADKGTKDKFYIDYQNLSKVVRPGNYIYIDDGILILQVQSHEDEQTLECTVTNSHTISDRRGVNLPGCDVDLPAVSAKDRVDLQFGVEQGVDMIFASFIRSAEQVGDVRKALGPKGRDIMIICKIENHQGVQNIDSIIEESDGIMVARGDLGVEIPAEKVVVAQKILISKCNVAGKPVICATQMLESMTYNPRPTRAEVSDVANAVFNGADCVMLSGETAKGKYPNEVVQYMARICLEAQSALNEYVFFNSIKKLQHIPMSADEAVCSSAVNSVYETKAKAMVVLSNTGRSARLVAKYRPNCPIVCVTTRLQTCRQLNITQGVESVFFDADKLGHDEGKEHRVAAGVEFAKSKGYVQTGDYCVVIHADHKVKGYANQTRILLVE
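qHTS format; LmPK 0.1 nM; substrates PEP 0.5 mM and ADP 0.1 mM. One-hour room-temperature incubation, then coupled luciferase luminescence; 0.5 nM enzyme wells mark activation.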
Cycloheximide cs: counter-screen for Shiga toxin inhibitors: cycloheximide protein synthesis inhibition. cell reporter, cycloheximide protein synthesis inhibition counterscreen. max response, %. 300,000 tested, 12% active; in the data active = max response mostly above about 13%, no sharp cut-off; inactive = mostly below about 14%; note: read at 38.3 µM for the half of the compounds with a filed dose; 0% is about no effect
Shiga toxin inh: inhibitors of Shiga toxin in Vero cells; Vero cells, Shiga toxin protein synthesis inhibition reporter; inhibition, % at 38.7 µM; 290,000 tested, 9.2% active; in the data active = inhibition mostly above about 28%, no sharp cut-off; inactive = mostly below about 43%; note: 0% is about no effect
Pf growth 96h: P. falciparum growth inhibition at 96 hour, primary screen for plastid delayed-death inhibitors | P. falciparum luciferase reporter growth, 96 h | Potency, µM (series often up to 28.7 µM), for the others: top-dose activity change, negative = inhibition, most hits filed as inhibitors | 320,000 tested, 6.9% active | AID 504834; note: potency is the fitted concentration of half-maximal effect; % is set by controls: 0 for no effect and ±100 for the full control effect
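Two-generation exposure (96 h) targets delayed-death phenotype. Reporter parasites carrying integrated firefly luciferase, in red cells at 2% hematocrit and 0.05% parasitemia final, kept at 37 C, 5% CO2; luminescence loss indicates inhibition.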
Numbers without * were called inactive; i = inactive; u = inconclusive; x = no result shown; ! = not active in a repeat; [ ] = another dose, or the depositor's remark. Unless noted, calls come from the whole dose curve; as a rule, active = well fitted inhibition curve with a large enough effect; inconclusive = small, poorly fitted or top-dose-only effect, or another doubt; inactive = no such curve, though single readings can be large or run the other way.

SMILES | Pf growth 48h | LmPK inh | Cycloheximide cs | Shiga toxin inh | Pf growth 96h
FC(F)(F)c1ccc(Cl)c(NC(=S)N/N=C/c2ccccc2Cl)c1 | u | -17% | -5 | -5 | 1.5µM*
O=C(/C=C/c1ccccc1)Nc1ccc(CN2CCOCC2)cc1 | 85% | -2% | 47* | 35* | 37%
CC(C)C(=O)c1cn(CC(=O)N2CCCc3ccccc32)c2ccccc12 | x | 1% | -2 | -8 | u
O=C(Nc1ccc(NC(=O)c2cccs2)cc1)c1cccs1 | 59% | -4% | 43* | 83* | 13%
c1csc(CNc2ccc3c(c2)OCCO3)c1 | 222% | -2% | 111* | 93* | 125%
Oc1ccc2ccccc2c1/C=N/c1nc2c(s1)CCCC2 | x | -3% | 14* | 5 | -10%
O=C(Cc1ccccc1)Nc1ccc2oc(=O)ccc2c1 | 31% | 0% | 13* | 21 | -3%
Cc1onc(-c2ccccc2)c1C(=O)Nc1nc2c(s1)C(=O)CC(C)(C)C2 | -11% | -2% | 1 | -10 | u
COc1ccc(OCc2nnc(SCC(=O)NC3CCCCC3)o2)cc1 | 43% | 2% | 10 | 30* | 4%
Cc1cc(C)nc(NC(=O)c2cc(-c3ccc(C)s3)nc3ccccc23)c1 | u | -1% | 10 | 1 | -83%
Cc1c(C(=O)NCCN2C(=O)S/C(=C\c3cccnc3)C2=O)cccc1[N+](=O)[O-] | 5.2µM* | 5% | -1 | -6 | u
Cc1ccc2c(CC(=O)NCCc3ccc(S(N)(=O)=O)cc3)coc2c1 | 7% | 0% | -3 | -3 | 0%
O=C(COc1ccc(F)cc1)N1CCCc2ccccc21 | -2% | -1% | 11 | 44 | 0%
CCOc1cc(NC(=O)c2ccccn2)c(OCC)cc1NC(=O)c1ccc(Cl)cc1 | 16% | 11% | -3 | -9 | 7%
Cc1cc(C)nc(NC(=O)c2ccc(C)o2)n1 | 38% | -5% | -2 | -4 | 2%
COc1cc(C(=O)Nc2ccc(N(C)C)cc2)c([N+](=O)[O-])cc1OC | 76% | -8% | 41* | 107* | 8%
COc1ccc(NC(=O)OCC(C)C)cc1OC | 46% | -2% | 21* | 50* | x
C=CCN1C(=O)c2ccc(C(=O)N(C)CC(=O)Nc3c(C)cccc3C)cc2C1=O | 2% | x | x | x | 26%
CCOC(=O)c1cc(-c2ccccc2)sc1NC(=O)C(C)(C)C | 9.3µM* | -6% | -4 | 20 | u
O=C(NCCN1C(=O)S/C(=C\c2cccs2)C1=O)c1ccco1 | -6% | 2% | 46* | 37 | u
Cc1c(/C(O)=C2\C(=O)C(=O)N(CCN(C)C)C2c2cccs2)cnn1-c1ccccc1 (stereo not given) | 8% | 5% | 19* | 16 | 13µM*
COc1cc(F)cc(-c2ccc3c(c2)c(-c2cccs2)c(-c2cc(OC)cc(OC)c2)n3C)c1 | 9.3µM* | x | x | x | u
Cc1ccc(/C=N/NC(=O)c2cc(C)oc2C)o1 | 8% | -11% | 15* | 21 | -7%
CCn1c(SCC(=O)Nc2nc(-c3ccccc3)cs2)nnc1-c1ccccc1O | u | 0% | 6 | -13 | x
CCCc1nc2ccccc2c(=O)n1CCc1ccccc1 | 33% | 0% | -2 | x | u
Cn1nnc(NC(=O)/C=C/c2ccco2)n1 | 33% | -10% | 14 | 10 | 30%
CCNC(=O)N1CCCC(C(=O)c2ccc(OC)c(OC)c2)C1 (stereo not given) | 19% | -5% | -1 | -3 | u
COc1ccccc1OCCn1c(=S)[nH]c2ccccc21 | -3% | 2% | -3 | -9 | -14%
CCOc1ccc(OCc2ccc(C(=O)Nc3ccc(Cl)cn3)o2)cc1 | -12% | 2% | 15 | 34* | -5%
CC(=O)c1ccc(N2C(=O)[C@@H]3[C@H](C2=O)[C@H]2c4ccccc4C=NN2[C@@H]3C(C)=O)cc1 | 13% | 7% | 10* | 32 | 13%
